Screening results deposited in PubChem BioAssay by National Center for Advancing Translational Sciences (NCATS).
AmpC detergent: inhibitors of E. coli AmpC beta-lactamase with detergent. P00811. AmpC hydrolysis of nitrocefin, absorbance 480 nm, 0.01% Triton. Potency, µM (series often up to 114 µM), inactives show at the top dose activity change, negative = inhibition, hits mostly inhibitors. 0.041% of 370,000 active;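 note: 0% = no-compound wells and -100% = no-enzyme wells; nearly all actives have a fitted effect of over 25% in size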
Target sequence (P00811 whole entry, looked up): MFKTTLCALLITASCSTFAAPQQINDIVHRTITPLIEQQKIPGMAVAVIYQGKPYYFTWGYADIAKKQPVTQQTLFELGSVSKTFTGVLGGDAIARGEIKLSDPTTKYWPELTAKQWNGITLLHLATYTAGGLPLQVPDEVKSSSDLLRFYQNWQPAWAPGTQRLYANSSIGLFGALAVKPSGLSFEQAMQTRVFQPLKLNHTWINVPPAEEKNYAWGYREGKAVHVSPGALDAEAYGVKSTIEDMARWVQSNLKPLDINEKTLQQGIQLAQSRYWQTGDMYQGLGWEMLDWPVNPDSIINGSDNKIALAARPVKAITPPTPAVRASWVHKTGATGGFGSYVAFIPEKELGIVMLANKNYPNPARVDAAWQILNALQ
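20 mM phosphate pH 7.0 + 0.01% (detergent screen) or 0.0001% Triton X-100; 5.3 nM AmpC reagent; cpd preinc 15 min RT; nitrocefin (800 uM stock) to start; A480 q20 s × 4 min; Activity was normalised to no-enzyme and no-compound control wells.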
AmpC inh no detg: blocks E. coli AmpC beta-lactamase in detergent-free assay; 0.52% of 330,000 active; AmpC nitrocefin hydrolysis, absorbance 480 nm, 0.0001% Triton; Potency, µM (doses to about 57.1 µM), for the others: at the top dose activity change, negative = inhibition, actives largely listed as inhibitors;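 note: plate controls were no compound for no effect and no enzyme for full effect; nearly all actives have a fitted effect of over 20% in size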
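AmpC (5.3 nM in the dispensed reagent) in 20 mM phosphate pH 7.0 with 0.01% (detergent screen) or 0.0001% Triton X-100 was preincubated with compounds for 15 min at room temperature. Nitrocefin was then added from an 800 uM solution, and hydrolysis was followed at 480 nm.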
AMA1-RON2 inh: AMA1-RON2 (P. falciparum) interaction inhibition. AlphaScreen AMA1-biotinylated RON2 peptide binding. Potency, µM (highest dose often 58.2 µM), inactives show at the highest dose activity change, negative = inhibition, hits mostly inhibitors. 0.2% of 360,000 active. AID 720542;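 note: 0% = vehicle wells and -100% = peptide control; nearly all actives have a fitted effect of over 45% in size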
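AMA1 (3D7) with his tag at 25 nM final met compounds first, then biotinylated RON2 peptide at 25 nM; detection used donor plus acceptor beads, 10 µg/mL apiece, read by AlphaScreen after 30 min at room temperature.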
Giardia FBPA inh-1: blocks Giardia fructose-bisphosphate aldolase activity; Potency, µM (series often up to 59.6 µM), for inactives: at the highest dose activity, negative = inhibition, hits mostly inhibitors; 0.71% of 290,000 active; purified Giardia FBPA; note: nearly all actives have a fitted effect of over 55% in size
Target sequence (A8B2U2 whole entry, looked up): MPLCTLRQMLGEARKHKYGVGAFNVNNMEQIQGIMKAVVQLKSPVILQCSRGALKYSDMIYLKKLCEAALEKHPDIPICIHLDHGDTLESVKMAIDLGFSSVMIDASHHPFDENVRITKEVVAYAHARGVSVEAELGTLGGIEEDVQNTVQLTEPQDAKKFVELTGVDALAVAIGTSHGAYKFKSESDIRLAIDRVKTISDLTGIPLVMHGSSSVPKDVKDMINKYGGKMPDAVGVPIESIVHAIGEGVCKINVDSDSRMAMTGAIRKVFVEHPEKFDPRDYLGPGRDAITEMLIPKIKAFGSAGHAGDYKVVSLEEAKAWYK
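Giardia FBPA (40 nM reagent) was preincubated 10 min at RT with compound (up to 57.5 uM final), then substrate plus GAPDH/TPI/NAD/arsenate coupling system with diaphorase/resazurin was added; resorufin fluorescence (525/598 nm) was read after 20 min.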
Giardia growth: blocks growth of Giardia lamblia trophozoites | Potency, µM (titrated, usually from 57.5 µM), inactives show at the top dose activity change, negative = inhibition, hits mostly inhibitors | shares compounds with Giardia FBPA inh-1 | Giardia lamblia trophozoite growth inhibition | AID 2785 | 5% of 1,500 active;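 note: trophozoites exposed to compound for 48 h at 37 °C; nearly all actives have a fitted effect of over 70% in size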
Mammal cell tox: toxic to mammalian cells in Giardia aldolase counter-screen; mammalian cell viability counter-screen, qHTS; shares compounds with Giardia FBPA inh-1; Potency, µM (highest dose often 57.5 µM), for inactives: top-dose viability change, negative = toxicity, usual class: inhibitors; 4% of 1,500 active;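 note: Chinese hamster ovary cells used as mammalian cytotoxicity surrogate; viability measured as cellular ATP by luminescence; compound exposure lasted 48 h before reading; nearly all actives have a fitted effect of over 60% in size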
Giardia FBPA inh-2: confirmation of Giardia fructose-bisphosphate aldolase inhibitors. 5% of 1,500 active. shares compounds with Giardia FBPA inh-1. Potency, µM (series often up to 57.5 µM), inactives show top-dose activity change, negative = inhibition, hits mostly inhibitors. purified Giardia aldolase enzyme activity, qHTS; note: nearly all actives have a fitted effect of over 45% in size
Rabbit FBPA inh: blocks rabbit muscle aldolase in Giardia aldolase selectivity test | AID 2794 | Rabbit muscle FBPA enzyme inhibition, selectivity counter-screen | Potency, µM (top dose mostly 57.5 µM), for the others: at the top dose activity, negative = inhibition, actives largely listed as inhibitors | shares compounds with Giardia FBPA inh-1 | 4% of 1,500 active; note: nearly all actives have a fitted effect of over 60% in size
GAPDH counter: GAPDH inhibition flagged for Giardia aldolase hits. shares compounds with Giardia FBPA inh-1. GAPDH coupling enzyme counterscreen, biochemical, qHTS. Potency, µM (series often up to 57.5 µM), without a hit: at the highest dose activity change, negative = inhibition, hits mostly inhibitors. 6% of 1,500 active. AID 2795; note: nearly all actives have a fitted effect of over 55% in size
Active calls of the source: *; ? = inconclusive; nt = no result given; [ ] = another dose, or the depositor's remark. Only some compounds are listed: those with a hit (about 1.1% of all), similar ones and a draw of the others. Calls come from the whole dose curve; as a rule, active = well fitted curve in the direction sought with a large enough effect; inconclusive = small, poorly fitted or top-dose-only effect, or another doubt; inactive = no such curve, though single readings can be large; an effect the other way counts as inactive or inconclusive. Unless noted, % is set by controls: 0 for no effect and ±100 for the full control effect; potency is the fitted concentration of half-maximal effect.

SMILES	AmpC detergent	AmpC inh no detg	AMA1-RON2 inh	Giardia FBPA inh-1	Giardia growth	Mammal cell tox	Giardia FBPA inh-2	Rabbit FBPA inh	GAPDH counter
O=C(C1=NN[C@@H]2C(=O)N(c3cccc(F)c3)C(=O)[C@H]12)c1cnccn1	1%	-15%	30%	16µM*	?	-9%	0%	6%	10%
O=C(NCCC(=O)N1CCN(c2ccc(F)cc2)CC1)c1ccco1	?	2%	4%	nt	nt	nt	nt	nt	nt
COc1ccccc1NS(=O)(=O)c1cc(NC(=O)c2sccc2C)ccc1N1CCOCC1	-1%	2%	3%	-5%	nt	nt	nt	nt	nt
COc1ccccc1NS(=O)(=O)c1cc(NC(=O)c2sccc2C)ccc1N1CCCC1	1%	-41%	-1%	14µM*	-12%[10.4 µM]	-18%	?	?	?
Cn1c(=O)c2ccccc2n2c(=S)[nH]nc12	-2%	-29%	-4%	16µM*	23%	11%	12%	3%	9%
COc1cccc(CN2CCN(Cc3cc(OC)c(OC)c(OC)c3)CC2)c1OC	0%	10%	-7%	13µM*	?	-14%	-8%	3%	-11%
CCOC(=O)c1c(NC(=O)C(NCCN(C)C)c2ccccc2)sc2c1CCCC2 (centres undefined)	-11%	204%	52%	11%	nt	nt	nt	nt	nt
Cc1ccc(S(=O)(=O)NCCc2nnc3ccc(SCc4ccc(F)cc4)nn23)cc1	-1%	nt	nt	nt	nt	nt	nt	nt	nt
CCOC(=O)Nc1nc2ccc(Cn3cccc3)cc2[nH]1	nt	nt	0%	nt	nt	nt	nt	nt	nt
CCN(CC)S(=O)(=O)c1cc(OC)ccc1N=Nc1ccc(O)c2ncccc12	1%	-31%	-78%	?	-14%[38.3 µM]	29µM*	?	-19%	?
O=C(Nc1ccccc1Br)C(Cc1ccccc1)NS(=O)(=O)c1cccc2nsnc12 (centres undefined)	2%	nt	nt	nt	nt	nt	nt	nt	nt
O=C(CCN1CCCCC1)Nn1c(=S)[nH]c2ccccc2c1=O	-10%	-28%	74%	22µM*	?	11%	1%	12%	5%
CC(=O)NC(c1ccccc1)c1nc(-c2cc(F)cc(F)c2)cs1 (centres undefined)	nt	nt	-2%	nt	nt	nt	nt	nt	nt
COc1ccc(/C=C/C(=O)NC(=S)N2C[C@H]3C[C@H](C2)c2cccc(=O)n2C3)cc1OC	-11%	-4%	63%	7.9µM*	?	1%	5%	0%	17%
Cc1ccc(C(=O)Nc2nnc(-c3ccncc3)o2)cc1	-3%	-4%	16%	14µM*	-5%	12%	13%	4%	-13%
CCCCNC(=O)COC(=O)c1c2c(nc3ccccc13)CCC2	-7%	-35%	-24%	1%	nt	nt	nt	nt	nt
CC(C)NCC(=O)Nc1c2c(nc3ccccc13)CCC2	6%	-19%	5%	18µM*	9%[10.4 µM]	-7%	2%	3%	12%
Cc1cc(C)c(C(=O)Nc2ccccc2)c(SCC(=O)Nc2ccc(Br)cc2C)n1	0%	nt	nt	nt	nt	nt	nt	nt	nt
Clc1ccc(SCCOCCN2CCOCC2)cc1	4%	0%	?	18µM*	9%[10.4 µM]	25%	11%	-1%	11%
COc1cc(CN2CCN(C(=O)c3ccccc3F)CC2)cc(OC)c1OC	-6%	21%	?	28µM*	1%[10.4 µM]	-13%	0%	8%	11%
Cc1ccc(S(=O)(=O)N2CCC(C(=O)Nc3ccccc3N3CCCC3)CC2)cc1	-10%	-21%	-26%	nt	nt	nt	nt	nt	nt
O=c1c(=O)n(O)c2ccccc2n1O	-10%	-11%	20%	18µM*	?	-7%	-18%	-16%	-8%
COc1cc2c(cc1O)C[C@H]1c3c(cc(O)c(OC)c3-2)CCN1C	-15%	-25%	-27%	-22%[21.7 µM]	nt	nt	nt	nt	nt
COC(=O)C(C#N)(CCC(=O)c1ccccc1)CCC(=O)c1ccccc1	nt	nt	2%	nt	nt	nt	nt	nt	nt
CCCCC(=O)NC(=S)Nc1nnn(CCC)n1	3%	-9%	39%	1.8µM*	-6%[38.3 µM]	40µM*	-15%	8%	?
SMILES	AmpC detergent	AmpC inh no detg	AMA1-RON2 inh	Giardia FBPA inh-1	Giardia growth	Mammal cell tox	Giardia FBPA inh-2	Rabbit FBPA inh	GAPDH counter
O=C(Nc1nnc(-c2ccncc2)o1)c1ccccc1	-2%	7%	34%	16µM*	8.9µM*	2%	3%	-3%	-4%
N#CC1(NC(=O)CN2C(=O)c3ccccc3C2=O)CCCCC1	2%	-8%	-10%	nt	nt	nt	nt	nt	nt
COc1ncnc2c1ncn2CCCNCc1ccc(C)o1	nt	nt	0%	nt	nt	nt	nt	nt	nt
CC1CCN(S(=O)(=O)c2ccc(C(=O)N3CCCC3C(=O)O)cc2)CC1 (centres undefined)	4%	-16%	0%	nt	nt	nt	nt	nt	nt
COC(=O)c1ccccc1CSc1nsc(/C=C/N(C)C)c1C#N	-1%	28µM*	0%	-8%	nt	nt	nt	nt	nt
COc1cc(NC(=O)CC(c2cccs2)N2Cc3ccccc3C2=O)cc(OC)c1OC (centres undefined)	12%	nt	nt	nt	nt	nt	nt	nt	nt
CCCCn1c(NS(=O)(=O)c2ccccc2)c(C(=O)OCC)c2nc3ccccc3nc21	-4%	-50%	-2%	0.45µM*	-7%[38.3 µM]	-5%	?	-25%	40µM*
O=C(CNCc1cccs1)Nc1ccc(N2CCCCCC2)cc1	-3%	7%	35µM*	18µM*	?	-11%	-15%	-14%	-13%
CCCOc1ccc(OC(=O)c2c(-c3ccccc3Cl)noc2C)cc1	-1%	nt	nt	nt	nt	nt	nt	nt	nt
